# From ChEMBL document CHEMBL3433997, “St. Jude Leishmania screening dataset” (2016)
# Legend:
# Type in all cases: functional
# [1] = target: Solute carrier family 2, facilitated glucose transporter member 1 (Homo sapiens) (UniProt P11166); assay: ST_JUDE_LEISH: Cytotoxicity at 2uM final concentration against transgenic Leishmania Mexicana promastigotes LmGLUT1 that are glucose transport deficient and complemented with the human glucose transporter GLUT1. Activity is measured by DNA content using SYBR green in vitro
# Chain of Solute carrier family 2, facilitated glucose transporter member 1 (Homo sapiens) (P11166 whole entry): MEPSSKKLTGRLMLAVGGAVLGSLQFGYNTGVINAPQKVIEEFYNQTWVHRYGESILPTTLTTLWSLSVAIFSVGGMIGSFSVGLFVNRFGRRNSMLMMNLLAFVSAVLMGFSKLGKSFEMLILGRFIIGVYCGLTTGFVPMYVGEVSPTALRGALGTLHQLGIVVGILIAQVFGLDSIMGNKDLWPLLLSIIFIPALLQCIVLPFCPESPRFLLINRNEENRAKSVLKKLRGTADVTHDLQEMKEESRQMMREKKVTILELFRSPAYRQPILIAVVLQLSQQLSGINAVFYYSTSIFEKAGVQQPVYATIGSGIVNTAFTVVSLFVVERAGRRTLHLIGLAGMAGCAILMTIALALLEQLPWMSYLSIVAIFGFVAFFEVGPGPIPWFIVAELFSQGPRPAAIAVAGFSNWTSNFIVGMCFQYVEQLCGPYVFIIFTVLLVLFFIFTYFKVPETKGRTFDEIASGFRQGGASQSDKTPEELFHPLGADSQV
# [2] = target: Hexose transporter 1 (Plasmodium falciparum) (UniProt O97467); assay: ST_JUDE_LEISH: Cytotoxicity at 2uM final concentration against transgenic Leishmania Mexicana promastigotes LmPfHT that are glucose transport deficient and complemented with the Plasmodium falciparum hexose transporter. Activity is measured by DNA content using SYBR green in vitro
# [3] = target: Glucose transporter (Leishmania mexicana) (UniProt O61059); assay: ST_JUDE_LEISH: Cytotoxicity at 2uM final concentration against transgenic Leishmania Mexicana promastigotes LmGT2 that are glucose transport deficient and complemented with the L. Mexicana glucose transporter 2. Activity is measured by DNA content using SYBR green in vitro
SMILES,inhibition [1],inhibition [2],inhibition [3]
O=C(Nc1cccc(CN2CCCN(Cc3ccc(F)cc3)CC2)c1)c1cc2ccccc2s1,-2.26%,-1.55%,-0.88%
O=C(CN1C(=O)CC1S(=O)(=O)Cc1ccco1)NCCCCCCc1ccc(F)cc1 (stereo not drawn),-0.99%,1.25%,0.24%
Cc1cccc2nc(-c3ccc(-c4cccc(CN5CCCC(O)C5)c4)s3)[nH]c12 (stereo not drawn),3.6%,4.83%,2.93%
Nc1ccncc1C(=O)NCCCCN1CCN(c2nsc3ccccc23)CC1,-0.32%,0.47%,-1.16%
CN1CCN(CC(=O)Nc2cccc(-c3cccc(-c4nc5ccccc5[nH]4)c3)c2)CC1,-0.57%,-0.37%,-3.47%
CC(=O)Nc1ccc(C(=O)Nc2cccc(-c3cccc(-c4nc5cc(F)ccc5[nH]4)c3)c2)cn1,7.97%,10.8%,3.74%
COc1ccc(CCNCCCCCCNCCc2ccc(Cl)c(Cl)c2)cc1OC,4.21%,3.9%,3.76%
Cc1cc(Nc2ncc(Cl)c(Nc3ccccc3C(N)=O)n2)n[nH]1,-1.31%,2.51%,3.02%
CCC(C)NS(=O)(=O)c1ccc2nc(Nc3ccc(C)cc3)n(C3CCCCC3C)c2c1 (stereo not drawn),4.96%,3.92%,2.03%
Cc1[nH]c(C)c(-c2ccc(Br)cc2)c(=O)c1Cl,4.57%,3.47%,3.22%
N=C(N)NN=CC(=O)Nc1ccc(Cl)cc1,7.68%,11.3%,8.24%
NC1=NC(c2ccccc2)N(OCc2ccccc2)C(N)=N1 (stereo not drawn),0.52%,0.08%,0.06%
COc1ccc(C(=O)Nc2ccc3nc(N4CCCCC4)cc(C)c3c2)cc1[N+](=O)[O-],2.05%,3.3%,2%
Cc1cc(NCCc2ccccc2)nc(NC(=N)Nc2ccc(Cl)cc2)n1,0.08%,2.1%,-1.21%
O=c1cc(NCCCNCc2ccc(Cl)c(Cl)c2)[nH]c2cc(F)cc(F)c12,3.21%,2.15%,3.08%
CC(=O)Nc1ccc(CN2CCc3ccc(NS(=O)(=O)c4ccc(-c5cccc(C(F)(F)F)c5)cc4)cc3CC2)s1,2.54%,2.18%,3.46%
N#Cc1ccc(CN2CCC(Oc3ccc(NC(=O)c4cccs4)cc3)C2)cc1 (stereo not drawn),2.68%,-0.99%,0.05%
CN1CCN(c2cc(NC(=O)c3ccc(-c4ccc(Cl)cc4)cc3)ccc2Cl)CC1,-0.77%,-0.81%,-1.86%
Cc1ccc2nc(Cl)c3cc(C(=O)NCCCN4CCCC4)sc3c2c1,8.7%,10.2%,9.6%
Cc1cccc(NC(=O)Nc2ccc(I)c(OCCN(C)C)c2)c1C,15.2%,9.78%,10.1%
Oc1c(CN2CCC(Cc3ccccc3)CC2)cc(Cl)c2cccnc12,13.5%,14%,9.31%
Cc1oc(-c2ccccc2)nc1CCOc1ccc(C[C@H](Nc2ccccc2C(=O)c2ccccc2)C(=O)NCc2ccccn2)cc1,4.4%,4.88%,4.35%
CCn1cc(CN2CCCC(C(=O)Nc3ccc(-c4nc5ccccc5[nH]4)cc3)C2)cn1 (stereo not drawn),3.25%,3.52%,2.06%
CCOC(=O)c1ccc(-c2c(C(F)(F)F)noc2-c2cc(CC)c(OC)cc2O)o1,3.34%,2.22%,1.45%

SMILES,inhibition [1],inhibition [2],inhibition [3]
COc1cc(-c2nc(-c3ccc([N+](=O)[O-])cc3)c(-c3ccccc3)[nH]2)cc(OC)c1O,3.48%,5.84%,5.26%
CCN(CC)CCN(Cc1ccc(-c2ccc(Cl)cc2)cc1)C(=O)Cn1c(CCc2cccc(F)c2F)nc(=O)c2ccccc21,-2.54%,-2.71%,-1.69%
O=C(Nc1cc(Cl)ccc1O)c1ccc(Oc2ccc(C(=O)Nc3cc(Cl)ccc3O)cc2)cc1,-1.36%,-1.96%,-1%
Oc1ccc2[nH]c(-c3cccc(F)c3)nc2c1CNCc1ccccc1,9.11%,3.29%,2.86%
COc1ccc2nccc([C@@H](O)CN3CCC(NC(=O)C(c4cc5ccccc5o4)N4CCN(c5ccccc5OC)CC4)CC3)c2c1 (stereo partly drawn),1.2%,0.92%,-0.23%
O=C(NC1CCN(CCCOc2ccnc3cc(Cl)ccc23)C1)c1ccc(Br)cc1 (stereo not drawn),9.74%,7.84%,7.14%
CCCCNC(=O)[C@H](CC1CCCCC1)NC(=O)c1ccc(O)c(-c2cccc(C(F)(F)F)c2)c1,2.16%,3.75%,3.61%
Cc1noc(C)c1-c1cccc(CNCc2ccc(-c3cccc(-c4nc5cc(F)ccc5[nH]4)c3)cc2)c1,11.3%,10.1%,10.8%
Clc1ccc2c(NN=Cc3ccco3)ccnc2c1,3.59%,3.49%,0.47%
Cc1cccc(CNc2nc(C)cc(N[C@@H](CC(C)C)C(=O)NCCOc3ccccc3)n2)c1,4.29%,5.38%,2.08%
N=C(N)NN=Cc1ccc2c(c1)Cc1ccccc1-2,8.82%,8.08%,6.46%
Cc1ccccc1OCC(=O)Nc1ccc(-c2nc3cc4ccccc4cc3[nH]2)cc1,7.32%,3.71%,4.05%
CS(=O)(=O)Cc1ccc(Nc2nccc(-c3c(-c4cccc(NC(=O)c5c(F)cccc5F)c4)nn4ncccc34)n2)cc1,12%,8.45%,2.78%
CCN(CC)/C(=N/C(=N)Nc1ccc(Br)cc1)NCCCCCCN/C(=N\C(=N)Nc1ccc(Br)cc1)N(CC)CC,-1.08%,0.19%,-0.11%
O=C(N[C@@H](Cc1ccccc1)[C@H](O)CNC1CCc2ccccc2C1)c1cc(C2CCCC2)cc(N2CCCC2=O)c1 (stereo partly drawn),-3.59%,2.21%,-4.47%
Cc1cccc2nc(-c3ccc(-c4ccc(CN5CCCC(O)C5)cc4)cc3)[nH]c12 (stereo not drawn),25.8%,30.8%,19.8%
O=C1SC(=Cc2ccc(O)c(O)c2)C(=O)N1c1ccccc1,2.29%,2.56%,0.86%
Cc1ccn2cc(-c3ccc(NC(=O)c4ccc(Br)o4)cc3)nc2c1,1.17%,2.74%,0.61%
C=CCc1ccc(C2CCN(CCCCNC(=O)c3ccc(NC(=O)c4ccc(Cl)cc4)cc3)CC2)cc1,0.91%,0.58%,0.46%
CCOC(=O)c1ccc(NC(=O)N(Cc2ccc(-c3cccc(CN4CCNCC4)c3)cc2)C2CCN(Cc3ccccc3)CC2)cc1,2.49%,1.96%,7.56%
COc1ccc(CNC2Cc3ccccc3C2)cc1-c1ccc(S(=O)(=O)NCc2ccccc2)s1,6.85%,4.6%,4.36%
Cc1nc(C)c(CC(=O)Nc2ccc(-c3cccc(-c4nc5cc(C(F)(F)F)ccc5[nH]4)c3)cc2)s1,13%,10.6%,8.58%
CC(O)C1CCCCN1C(=O)c1cccc(-c2cccc(-c3nc4cc(C(F)(F)F)ccc4[nH]3)c2)c1 (stereo not drawn),-0.23%,1.12%,-0.12%
Fc1cccc(COc2ccc(Nc3ncnc4ccc(-c5nnc(C(F)(F)F)o5)cc34)cc2Cl)c1,4.63%,4.57%,1.46%

SMILES,inhibition [1],inhibition [2],inhibition [3]
CCN(CC)CCN(Cc1ccc(-c2ccc(C(F)(F)F)cc2)cc1)C(=O)Cn1c(CCc2cccc(F)c2F)nc(=O)c2cc(C)ccc21,5.28%,9.2%,7.16%
O=C(Cn1c2ccccc2c(=O)c2ccc(Cl)cc21)Nc1ccc(C(F)(F)F)cc1,-0.52%,-1.32%,-1.59%
CCN1CCC(N2CCC(C(=O)Nc3cccc(-c4cccc(Cl)c4)c3)CC2)CC1,0.8%,-1.24%,2.7%
COc1ccccc1-n1c(SCC(=O)c2ccc3c(c2)CC(=O)N3C)nnc1-c1cccs1,24%,35.2%,13.3%
COc1ccc2nccc([C@@H](O)CN3CCC(NCc4cc5cccc(O)c5c(=O)[nH]4)CC3)c2c1,13.7%,31.5%,1.42%
N#Cc1cncc(-c2nc3c(N4CCC(Cc5ccccc5)CC4)cccc3n2C2CCNC2)c1 (stereo not drawn),-0.31%,-0.39%,-0.61%
Cc1cc(C)cc(OCC(O)CN(CCN2CCOCC2)C(=O)Nc2ccc(Br)cc2)c1 (stereo not drawn),12.2%,9.85%,13.4%
COc1ccccc1N1CCN(CCCCNC(=O)c2ccc(NC(=O)c3ccc(OC(F)(F)F)cc3)cc2)CC1,1.23%,-0.16%,1.25%
CCc1nc(N)nc(N)c1CCCOc1ccccc1Cl,3.15%,2.69%,-0.4%
CC(CNC1CCN(CCn2c(=O)ccc3ccc(F)cc32)CC1)c1ccccc1 (stereo not drawn),-1.82%,-1.07%,-0.24%
CCOc1cc2c(cc1S(=O)(=O)c1ccc(COc3ccc(C(F)(F)F)cc3)cc1)CCN(C)CC2,1.72%,3.79%,1.18%
Cc1ccc(Nc2nccc(Nc3ccc4c(C)n[nH]c4c3)n2)cc1F,3.22%,4.19%,1.7%
COc1cc(-c2cc3cc(Cl)c(Cl)cc3[nH]2)ccc1C(=O)NCCC1CCCN1C (stereo not drawn),-0.78%,-0.94%,-1.26%
Cc1cc(N[C@@H](CC(C)C)C(=O)NCc2cccs2)nc(NCCc2cccs2)n1,7.52%,5.28%,3.84%
CC1(C)NC(N)=NC(=N)N1OCCOc1ccc(Cc2ccccc2)cc1,1.41%,0.91%,0.68%
Cc1ccccc1Cn1ccc2c3c(N)nc(N)nc3ccc21,92.7%,87.7%,81.9%
CC(=O)c1c(Nc2c(C)cc(C)cc2C)oc(C)cc1=O,3.7%,5.4%,3.1%
c1ccc(CN2CCC(NCc3ccc(-c4ccc(CNCc5cccnc5)cn4)cc3)CC2)cc1,3.27%,2.84%,3.77%
CCCc1ccc(S(=O)(=O)NC2CCN(c3ccnc(Nc4ccc(F)cc4)n3)C2)cc1 (stereo not drawn),0.73%,0.26%,1.48%
CC(C)CNCc1ccc(-c2ccc(CN(C(=O)NCCc3ccccc3)C3CCN(Cc4ccccc4)CC3)cc2)cc1,71.6%,53.7%,47.2%
CC(C)(C)C(=O)Nc1ccc(N2CCN(C(c3ccccc3)c3ccccc3)CC2)c(Cl)c1,8.85%,7.04%,4.93%
Cc1cccc2nc(-c3cccc(-c4cccc(NC(=O)NCc5cccc(F)c5)c4)c3)[nH]c12,4.66%,6.34%,5.41%
COc1ccc(NC(=O)Nc2ccc(-c3ccc(-c4nc5ccccc5[nH]4)cc3)cc2)cc1,3.84%,5.18%,2.97%
